For test [1], the target named is Sphingosine kinase 1 (Homo sapiens) (UniProt Q9NYA1). The following applies: at 1 µM.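 Also: mean SPHK1 inhibition value reported from the GSK PKIS kinase panel screen.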
In test [2] the target is T1, Sphingosine kinase 2 (Homo sapiens) (UniProt Q9NRA0).
T1 sequence (whole entry): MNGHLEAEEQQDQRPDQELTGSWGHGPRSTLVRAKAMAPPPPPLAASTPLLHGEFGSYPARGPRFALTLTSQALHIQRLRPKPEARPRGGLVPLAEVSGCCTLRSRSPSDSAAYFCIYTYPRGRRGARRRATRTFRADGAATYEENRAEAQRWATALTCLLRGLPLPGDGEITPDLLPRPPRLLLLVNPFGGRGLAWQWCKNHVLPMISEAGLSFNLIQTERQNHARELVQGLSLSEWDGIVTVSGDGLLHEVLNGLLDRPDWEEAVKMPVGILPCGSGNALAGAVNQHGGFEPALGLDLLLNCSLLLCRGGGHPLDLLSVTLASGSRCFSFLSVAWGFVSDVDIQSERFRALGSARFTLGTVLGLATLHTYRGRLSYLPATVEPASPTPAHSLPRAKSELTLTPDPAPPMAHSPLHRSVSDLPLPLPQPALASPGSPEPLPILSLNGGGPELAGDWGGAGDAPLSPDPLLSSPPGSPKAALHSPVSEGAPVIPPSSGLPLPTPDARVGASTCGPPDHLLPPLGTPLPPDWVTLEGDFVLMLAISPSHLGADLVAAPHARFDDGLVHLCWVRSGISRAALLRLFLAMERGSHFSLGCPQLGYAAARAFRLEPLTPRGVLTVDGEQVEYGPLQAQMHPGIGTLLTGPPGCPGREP
The following applies: at 0.1 µM.

For test [3], the target named is T1, Sphingosine kinase 2 (Homo sapiens). The following applies: at 1 µM.
For test [4], the target named is Casein kinase II subunit alpha (Homo sapiens) (UniProt P68400). The following applies: at 0.1 µM.
For test [5] the target is unchanged. The following applies: at 1 µM.
The target in test [6] is T2, Inhibitor of nuclear factor kappa-B kinase subunit alpha (Homo sapiens) (UniProt O15111).
T2 sequence (whole entry): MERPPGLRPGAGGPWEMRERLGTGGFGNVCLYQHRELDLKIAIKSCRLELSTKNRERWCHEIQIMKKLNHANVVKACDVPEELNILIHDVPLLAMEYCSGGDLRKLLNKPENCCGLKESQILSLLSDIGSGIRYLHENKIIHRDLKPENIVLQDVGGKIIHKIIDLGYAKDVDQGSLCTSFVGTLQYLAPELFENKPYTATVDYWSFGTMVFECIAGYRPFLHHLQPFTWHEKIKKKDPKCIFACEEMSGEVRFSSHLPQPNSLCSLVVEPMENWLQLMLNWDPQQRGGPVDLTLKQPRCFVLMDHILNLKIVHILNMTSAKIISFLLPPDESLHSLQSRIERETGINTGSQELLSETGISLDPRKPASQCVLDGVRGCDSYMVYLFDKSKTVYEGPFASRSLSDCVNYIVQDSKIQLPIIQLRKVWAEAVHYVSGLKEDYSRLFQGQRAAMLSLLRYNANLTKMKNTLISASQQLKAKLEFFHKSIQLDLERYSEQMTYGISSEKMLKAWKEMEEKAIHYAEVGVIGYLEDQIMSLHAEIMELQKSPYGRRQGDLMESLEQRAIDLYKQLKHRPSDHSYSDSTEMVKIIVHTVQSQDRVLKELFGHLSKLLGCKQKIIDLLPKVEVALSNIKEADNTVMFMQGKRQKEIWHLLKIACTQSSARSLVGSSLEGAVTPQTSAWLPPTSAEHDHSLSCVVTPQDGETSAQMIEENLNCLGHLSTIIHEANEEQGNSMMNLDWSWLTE
The following applies: at 0.1 µM.

Test [7] has as its target T2, Inhibitor of nuclear factor kappa-B kinase subunit alpha (Homo sapiens). The following applies: at 1 µM.
Test [8] has as its target T3, Inhibitor of nuclear factor kappa-B kinase subunit beta (Homo sapiens) (UniProt O14920).
T3 sequence (whole entry): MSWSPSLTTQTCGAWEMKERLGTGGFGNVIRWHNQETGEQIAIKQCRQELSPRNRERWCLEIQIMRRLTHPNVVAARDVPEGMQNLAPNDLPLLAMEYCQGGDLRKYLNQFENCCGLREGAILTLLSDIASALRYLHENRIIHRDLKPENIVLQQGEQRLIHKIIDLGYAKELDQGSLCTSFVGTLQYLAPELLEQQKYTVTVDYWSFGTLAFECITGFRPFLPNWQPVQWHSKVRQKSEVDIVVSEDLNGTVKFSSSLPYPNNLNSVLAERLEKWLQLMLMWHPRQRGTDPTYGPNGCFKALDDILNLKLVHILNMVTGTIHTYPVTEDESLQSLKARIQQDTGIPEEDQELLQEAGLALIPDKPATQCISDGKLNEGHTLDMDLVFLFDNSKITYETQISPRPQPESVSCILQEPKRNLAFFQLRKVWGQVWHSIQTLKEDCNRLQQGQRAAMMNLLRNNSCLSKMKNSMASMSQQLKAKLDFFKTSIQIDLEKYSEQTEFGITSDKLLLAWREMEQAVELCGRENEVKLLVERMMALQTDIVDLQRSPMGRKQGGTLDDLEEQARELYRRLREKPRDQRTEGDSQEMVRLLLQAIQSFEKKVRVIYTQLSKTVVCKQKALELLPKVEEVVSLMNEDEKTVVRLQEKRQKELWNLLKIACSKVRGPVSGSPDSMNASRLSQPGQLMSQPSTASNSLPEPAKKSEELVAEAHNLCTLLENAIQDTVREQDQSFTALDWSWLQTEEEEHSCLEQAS
The following applies: at 0.1 µM.

Test [9] has as its target T3, Inhibitor of nuclear factor kappa-B kinase subunit beta (Homo sapiens). The following applies: at 1 µM.
Test [10] addresses T4, Inhibitor of nuclear factor kappa-B kinase subunit epsilon (Homo sapiens) (UniProt Q14164).
T4 sequence (whole entry): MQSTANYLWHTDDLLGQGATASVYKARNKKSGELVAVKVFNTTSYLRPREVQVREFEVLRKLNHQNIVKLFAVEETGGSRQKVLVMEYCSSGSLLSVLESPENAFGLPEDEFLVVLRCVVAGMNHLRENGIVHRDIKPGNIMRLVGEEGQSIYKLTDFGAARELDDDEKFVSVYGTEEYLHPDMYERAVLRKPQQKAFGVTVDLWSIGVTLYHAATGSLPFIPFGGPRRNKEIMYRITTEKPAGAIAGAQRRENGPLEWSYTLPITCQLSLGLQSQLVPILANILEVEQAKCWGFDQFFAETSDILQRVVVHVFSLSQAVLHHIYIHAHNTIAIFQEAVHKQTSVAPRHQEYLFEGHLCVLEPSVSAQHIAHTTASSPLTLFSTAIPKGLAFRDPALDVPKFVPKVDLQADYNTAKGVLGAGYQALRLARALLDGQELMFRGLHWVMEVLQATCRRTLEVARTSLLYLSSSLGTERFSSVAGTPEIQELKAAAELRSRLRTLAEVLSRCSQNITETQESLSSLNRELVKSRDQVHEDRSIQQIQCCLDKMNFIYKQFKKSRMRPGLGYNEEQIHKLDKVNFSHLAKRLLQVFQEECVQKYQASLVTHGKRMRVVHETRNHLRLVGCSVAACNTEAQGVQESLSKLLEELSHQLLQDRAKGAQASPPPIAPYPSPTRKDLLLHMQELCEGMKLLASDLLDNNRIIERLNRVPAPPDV
The following applies: at 0.1 µM.

Test [11] addresses T4, Inhibitor of nuclear factor kappa-B kinase subunit epsilon (Homo sapiens). The following applies: at 1 µM.
Test [12] concerns the target T5, Serine/threonine-protein kinase Nek1 (Homo sapiens) (UniProt Q96PY6).
T5 sequence (whole entry): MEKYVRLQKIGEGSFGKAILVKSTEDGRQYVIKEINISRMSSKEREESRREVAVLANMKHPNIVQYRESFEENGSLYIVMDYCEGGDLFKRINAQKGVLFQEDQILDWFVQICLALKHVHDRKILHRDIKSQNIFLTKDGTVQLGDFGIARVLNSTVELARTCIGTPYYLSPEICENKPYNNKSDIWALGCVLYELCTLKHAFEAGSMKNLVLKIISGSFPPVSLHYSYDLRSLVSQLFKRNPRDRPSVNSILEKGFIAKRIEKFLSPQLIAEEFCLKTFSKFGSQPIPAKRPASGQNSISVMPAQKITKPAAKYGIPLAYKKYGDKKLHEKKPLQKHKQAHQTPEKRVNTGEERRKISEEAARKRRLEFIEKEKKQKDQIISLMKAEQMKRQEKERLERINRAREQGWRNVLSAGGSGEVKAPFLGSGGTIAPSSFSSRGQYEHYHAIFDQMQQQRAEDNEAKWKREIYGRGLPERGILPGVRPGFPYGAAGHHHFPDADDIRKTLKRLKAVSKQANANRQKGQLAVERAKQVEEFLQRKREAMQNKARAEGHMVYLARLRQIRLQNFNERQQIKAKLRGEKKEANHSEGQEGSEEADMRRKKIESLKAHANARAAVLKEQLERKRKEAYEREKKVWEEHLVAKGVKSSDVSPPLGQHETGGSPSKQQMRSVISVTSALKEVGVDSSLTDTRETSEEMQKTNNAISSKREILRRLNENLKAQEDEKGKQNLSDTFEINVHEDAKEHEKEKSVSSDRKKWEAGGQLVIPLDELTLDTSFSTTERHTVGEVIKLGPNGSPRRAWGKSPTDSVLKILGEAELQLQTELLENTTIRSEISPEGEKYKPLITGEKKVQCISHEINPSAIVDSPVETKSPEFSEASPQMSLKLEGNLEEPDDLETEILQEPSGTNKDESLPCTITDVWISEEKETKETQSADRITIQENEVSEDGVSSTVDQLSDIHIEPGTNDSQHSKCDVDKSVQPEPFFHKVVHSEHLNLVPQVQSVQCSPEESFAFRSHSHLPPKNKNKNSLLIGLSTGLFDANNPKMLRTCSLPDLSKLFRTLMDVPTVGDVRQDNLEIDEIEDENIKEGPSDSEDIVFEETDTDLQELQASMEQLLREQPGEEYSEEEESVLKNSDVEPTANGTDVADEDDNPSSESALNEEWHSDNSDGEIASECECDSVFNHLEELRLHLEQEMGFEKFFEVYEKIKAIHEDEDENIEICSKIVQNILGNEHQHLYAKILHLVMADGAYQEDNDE
The following applies: at 0.1 µM.

Test [13] addresses T5, Serine/threonine-protein kinase Nek1 (Homo sapiens). The following applies: at 1 µM.
Test [14] deals with T6, Serine/threonine-protein kinase Nek2 (Homo sapiens) (UniProt P51955).
T6 sequence (whole entry): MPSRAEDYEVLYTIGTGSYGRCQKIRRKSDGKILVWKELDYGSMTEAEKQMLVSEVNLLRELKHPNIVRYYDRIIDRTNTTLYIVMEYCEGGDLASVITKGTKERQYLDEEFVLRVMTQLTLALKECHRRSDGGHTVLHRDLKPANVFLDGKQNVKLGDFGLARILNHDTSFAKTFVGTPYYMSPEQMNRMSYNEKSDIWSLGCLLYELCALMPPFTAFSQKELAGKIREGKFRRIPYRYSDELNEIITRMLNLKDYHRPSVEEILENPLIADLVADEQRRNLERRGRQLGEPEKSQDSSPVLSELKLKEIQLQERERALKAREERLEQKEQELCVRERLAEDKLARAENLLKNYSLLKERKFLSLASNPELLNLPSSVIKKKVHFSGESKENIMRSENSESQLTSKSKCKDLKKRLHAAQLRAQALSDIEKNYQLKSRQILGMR
The following applies: at 0.1 µM.

The target of test [15] is T6, Serine/threonine-protein kinase Nek2 (Homo sapiens). The following applies: at 1 µM.
In test [16] the target is Serine/threonine-protein kinase Nek6 (Homo sapiens) (UniProt Q9HC98). The following applies: at 0.1 µM.
Test [17] shares this target. The following applies: at 1 µM.
Test [18] deals with Serine/threonine-protein kinase Nek7 (Homo sapiens) (UniProt Q8TDX7). The following applies: at 0.1 µM.
Test [19] shares this target. The following applies: at 1 µM.
The target in test [20] is T7, Serine/threonine-protein kinase Nek9 (Homo sapiens) (UniProt Q8TD19).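 Also: reported value is the mean percent inhibition of NEK9.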
T7 sequence (whole entry): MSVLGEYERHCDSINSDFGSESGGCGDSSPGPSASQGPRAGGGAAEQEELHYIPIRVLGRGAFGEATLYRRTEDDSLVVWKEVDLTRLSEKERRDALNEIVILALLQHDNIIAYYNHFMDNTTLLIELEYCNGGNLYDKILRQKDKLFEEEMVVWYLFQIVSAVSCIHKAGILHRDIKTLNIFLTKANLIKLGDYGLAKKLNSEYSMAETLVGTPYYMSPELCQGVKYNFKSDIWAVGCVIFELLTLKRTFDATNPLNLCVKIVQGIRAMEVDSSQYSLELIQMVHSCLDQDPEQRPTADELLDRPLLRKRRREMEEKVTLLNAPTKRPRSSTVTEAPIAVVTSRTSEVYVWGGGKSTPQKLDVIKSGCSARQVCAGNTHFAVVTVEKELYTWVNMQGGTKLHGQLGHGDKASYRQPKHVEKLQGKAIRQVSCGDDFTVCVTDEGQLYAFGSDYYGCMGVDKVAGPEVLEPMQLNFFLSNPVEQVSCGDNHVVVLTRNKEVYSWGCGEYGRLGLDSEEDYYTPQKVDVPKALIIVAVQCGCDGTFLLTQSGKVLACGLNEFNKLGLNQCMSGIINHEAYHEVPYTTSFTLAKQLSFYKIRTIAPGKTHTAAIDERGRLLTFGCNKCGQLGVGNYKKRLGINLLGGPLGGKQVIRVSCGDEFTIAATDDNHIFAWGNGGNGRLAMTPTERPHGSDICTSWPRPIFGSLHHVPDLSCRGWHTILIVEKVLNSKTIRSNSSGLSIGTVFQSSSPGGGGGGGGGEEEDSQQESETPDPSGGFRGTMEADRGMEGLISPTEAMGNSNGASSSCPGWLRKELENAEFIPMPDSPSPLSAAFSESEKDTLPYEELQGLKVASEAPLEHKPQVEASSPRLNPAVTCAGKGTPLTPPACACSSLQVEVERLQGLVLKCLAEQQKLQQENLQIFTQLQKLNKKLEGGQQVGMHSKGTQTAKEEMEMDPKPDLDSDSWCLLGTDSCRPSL
The following applies: at 0.1 µM.

Chain of Casein kinase II subunit alpha (Homo sapiens) (P68400 whole entry, looked up): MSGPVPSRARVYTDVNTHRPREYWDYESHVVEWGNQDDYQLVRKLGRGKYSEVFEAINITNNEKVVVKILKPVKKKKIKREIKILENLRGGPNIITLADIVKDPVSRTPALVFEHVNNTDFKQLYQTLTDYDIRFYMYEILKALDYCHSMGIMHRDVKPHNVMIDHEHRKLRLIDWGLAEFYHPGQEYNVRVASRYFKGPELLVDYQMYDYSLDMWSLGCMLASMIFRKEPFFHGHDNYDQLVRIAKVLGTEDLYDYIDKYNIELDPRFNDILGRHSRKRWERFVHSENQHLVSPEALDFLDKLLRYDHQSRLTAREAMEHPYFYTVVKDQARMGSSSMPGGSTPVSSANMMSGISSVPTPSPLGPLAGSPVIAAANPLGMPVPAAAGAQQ
Chain of Serine/threonine-protein kinase Nek6 (Homo sapiens) (Q9HC98 whole entry): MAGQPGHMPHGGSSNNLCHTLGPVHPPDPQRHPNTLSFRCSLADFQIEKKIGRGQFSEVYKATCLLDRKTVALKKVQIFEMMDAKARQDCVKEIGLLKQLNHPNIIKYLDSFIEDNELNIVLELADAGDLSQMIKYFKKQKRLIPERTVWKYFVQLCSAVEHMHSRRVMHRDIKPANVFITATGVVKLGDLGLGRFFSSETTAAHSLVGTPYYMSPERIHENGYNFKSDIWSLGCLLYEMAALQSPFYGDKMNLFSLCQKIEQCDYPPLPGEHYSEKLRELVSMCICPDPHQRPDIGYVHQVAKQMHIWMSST
Chain of Serine/threonine-protein kinase Nek7 (Homo sapiens) (Q8TDX7 whole entry, looked up): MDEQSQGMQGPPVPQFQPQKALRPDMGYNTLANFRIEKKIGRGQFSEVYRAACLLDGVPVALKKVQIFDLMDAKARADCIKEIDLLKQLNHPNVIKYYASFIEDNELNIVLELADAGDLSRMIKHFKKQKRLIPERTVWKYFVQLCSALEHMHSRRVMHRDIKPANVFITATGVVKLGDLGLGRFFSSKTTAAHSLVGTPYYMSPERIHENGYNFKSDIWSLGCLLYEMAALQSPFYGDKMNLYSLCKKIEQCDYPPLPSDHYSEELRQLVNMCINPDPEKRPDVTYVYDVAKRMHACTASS
Chain of Sphingosine kinase 1 (Homo sapiens) (Q9NYA1 whole entry): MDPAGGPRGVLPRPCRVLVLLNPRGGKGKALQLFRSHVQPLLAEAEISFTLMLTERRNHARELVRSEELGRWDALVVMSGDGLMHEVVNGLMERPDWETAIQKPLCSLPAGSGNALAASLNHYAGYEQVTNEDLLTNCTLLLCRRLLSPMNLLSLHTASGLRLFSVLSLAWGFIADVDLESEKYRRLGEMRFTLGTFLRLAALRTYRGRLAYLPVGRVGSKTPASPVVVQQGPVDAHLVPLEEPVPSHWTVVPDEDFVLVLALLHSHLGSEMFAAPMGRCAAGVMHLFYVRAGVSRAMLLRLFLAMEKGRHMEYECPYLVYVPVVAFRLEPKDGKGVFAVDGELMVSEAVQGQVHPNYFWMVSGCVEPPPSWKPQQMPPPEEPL

On to `NS(=O)(=O)c1ccc(Nc2ncc(-c3ccccc3)o2)cc1`, for which the inhibition was 0% in test [1]; -1.43% in test [2]; -1.09% in test [3]; 3.56% in [4]; 10.3% in test [5]; 6.23% in test [6]. The inhibition came out at 15.3% in test [7]; 3.35% in test [8]; 11.7% in test [9]; 4.43% in test [10]; 5.67% in test [11]; 2.41% in test [12]. Besides, the inhibition in [13] amounted to 5.75%; in [14], 4.32%; in test [15], 4.17%; in test [16], 2.71%; in [17] it was 1.65%; in test [18], 2.06%. Besides, the inhibition in test [19] came out at 2.65%; in [20] it was 3.91%.

The values above are taken from ChEMBL document CHEMBL1961873, “Compounds: GSK PKIS; Assays: Nanosyn kinase panel” (2012).
